Here are results for eleven compounds from ChEMBL document CHEMBL3988442, “University of Dundee, Small-Polar-MMV Screening Library” (2021).

For some of these results: Results with a measured potency or affinity are listed apart.

Common to all, as to set-up: scale not given: direction of the effect not stated beside the values
In experiment [1] the target is Protein translocase subunit SecA (Escherichia coli (strain K12)) (UniProt P10408). The experiment in a line: Assay to Identify E. coli SecA ATPase Inhibitors. Type of experiment: functional. The note with it: 30 µM.
Experiment [2] addresses T1, Ubiquitin-activating enzyme e1, putative (Leishmania donovani (strain BPK282A1)) (UniProt E9BSI1).
T1 sequence (whole entry): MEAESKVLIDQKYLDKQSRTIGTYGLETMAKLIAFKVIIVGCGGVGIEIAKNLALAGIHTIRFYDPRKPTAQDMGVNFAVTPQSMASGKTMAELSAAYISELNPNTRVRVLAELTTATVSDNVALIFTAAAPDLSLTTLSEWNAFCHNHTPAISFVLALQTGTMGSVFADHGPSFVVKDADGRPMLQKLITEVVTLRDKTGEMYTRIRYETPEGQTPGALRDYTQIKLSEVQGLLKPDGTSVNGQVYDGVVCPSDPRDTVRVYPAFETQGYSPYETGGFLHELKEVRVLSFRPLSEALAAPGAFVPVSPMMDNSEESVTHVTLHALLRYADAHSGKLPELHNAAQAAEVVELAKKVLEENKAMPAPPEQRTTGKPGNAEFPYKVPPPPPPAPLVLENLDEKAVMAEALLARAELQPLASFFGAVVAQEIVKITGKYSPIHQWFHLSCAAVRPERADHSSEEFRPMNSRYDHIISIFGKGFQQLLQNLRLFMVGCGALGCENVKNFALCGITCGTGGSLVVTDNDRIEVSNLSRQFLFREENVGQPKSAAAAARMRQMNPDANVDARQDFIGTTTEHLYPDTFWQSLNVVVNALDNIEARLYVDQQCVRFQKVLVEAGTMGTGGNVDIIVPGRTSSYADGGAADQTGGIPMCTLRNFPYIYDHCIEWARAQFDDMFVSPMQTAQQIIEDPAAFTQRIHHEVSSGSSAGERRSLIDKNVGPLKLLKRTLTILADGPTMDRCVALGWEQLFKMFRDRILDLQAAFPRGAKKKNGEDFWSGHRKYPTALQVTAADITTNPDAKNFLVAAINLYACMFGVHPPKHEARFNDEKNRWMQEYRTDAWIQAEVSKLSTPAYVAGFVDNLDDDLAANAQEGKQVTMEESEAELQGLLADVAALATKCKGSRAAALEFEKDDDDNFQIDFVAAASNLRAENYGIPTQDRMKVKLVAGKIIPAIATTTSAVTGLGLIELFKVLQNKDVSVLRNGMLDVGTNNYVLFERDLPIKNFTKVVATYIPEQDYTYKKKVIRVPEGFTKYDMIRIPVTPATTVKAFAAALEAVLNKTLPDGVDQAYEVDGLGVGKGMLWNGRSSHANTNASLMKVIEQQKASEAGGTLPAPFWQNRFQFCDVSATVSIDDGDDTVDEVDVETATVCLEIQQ
As to the kind of experiment: Leishmania donovani Ubiquitin Activating Enzyme (LdE1). The experiment is classed as functional. Conditions: 30 µM.

The target in experiment [3] is AMP-activated protein kinase, AMPK (Homo sapiens) (UniProt P54646+O43741+P54619+Q9UGJ0+Q9Y478+Q13131+Q9UGI9). As to the kind of experiment: AMP-dependent Kinase enzyme assay. An in vitro enzyme assay that detects ADP turnover that is directly proportional to AMPK activity. This uses naive AMPK that is activated during the assay with MK-8722. Type of experiment: functional. The note with it: 30 µM.

Experiment [4] addresses Sialic acid-binding Ig-like lectin 9 (Homo sapiens) (UniProt Q9Y336). The experiment in a line: Hs-Siglec9 ALPHAscreen SOP 20170721. The note with it: 10 µM.
For another experiment, the system named is Trypanosoma cruzi. As to the kind of experiment: Trypanosoma cruzi phosphomannomutase and mannose-1-phosphate guanylyltransferase assay. Type of experiment: functional. The note with it: 10 µM.
The target of experiment [5] is T2, Arginase-2, mitochondrial (Homo sapiens) (UniProt P78540).
T2 sequence (whole entry): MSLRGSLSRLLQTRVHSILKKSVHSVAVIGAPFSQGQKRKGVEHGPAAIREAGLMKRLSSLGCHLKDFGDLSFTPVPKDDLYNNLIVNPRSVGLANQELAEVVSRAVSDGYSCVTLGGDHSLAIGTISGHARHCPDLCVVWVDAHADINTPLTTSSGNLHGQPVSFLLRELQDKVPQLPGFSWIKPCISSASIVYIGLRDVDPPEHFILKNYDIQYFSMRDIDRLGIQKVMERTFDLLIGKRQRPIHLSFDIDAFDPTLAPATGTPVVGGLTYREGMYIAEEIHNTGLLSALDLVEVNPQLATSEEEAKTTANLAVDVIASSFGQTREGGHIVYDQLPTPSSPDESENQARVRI
As to the kind of experiment: in vitro enzyme assay to detect the production of urea directly proportional to the activity of Arginase II. Also: in the data most compounds retested in dose-response had high values. The experiment is classed as functional. Conditions: 33.3 µM.

In experiment [6] the target is T3, Proteasome subunit beta (Trypanosoma cruzi) (UniProt O96673).
T3 sequence (whole entry): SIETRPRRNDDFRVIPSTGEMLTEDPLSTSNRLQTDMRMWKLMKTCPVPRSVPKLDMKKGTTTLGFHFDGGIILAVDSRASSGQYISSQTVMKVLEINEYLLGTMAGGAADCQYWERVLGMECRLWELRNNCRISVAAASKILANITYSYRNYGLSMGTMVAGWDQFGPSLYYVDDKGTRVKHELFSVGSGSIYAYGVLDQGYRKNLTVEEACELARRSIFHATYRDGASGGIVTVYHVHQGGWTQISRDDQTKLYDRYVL
The experiment in a line: Trypanosoma cruzi proteasome chymotrypsin-like activity (TcProtChymo) assay. Also: in the data most compounds retested in dose-response had high values. Type of experiment: functional. Conditions: 9.37 µM.

A further experiment is filed under the species Homo sapiens. As to the kind of experiment: To identify inhibition of the IFN signalling (Jak-Stat) pathway via expression of an eGFP reporter gene under the control of an IFN-stimulated response element (ISRE) containing MxA promoter. Conditions: 30 µM. Type of experiment: functional.
In experiment [7] the target is T4, Tyrosyl-tRNA synthetase, putative (Trypanosoma cruzi (strain CL Brener)) (UniProt Q4DSP6).
T4 sequence (whole entry): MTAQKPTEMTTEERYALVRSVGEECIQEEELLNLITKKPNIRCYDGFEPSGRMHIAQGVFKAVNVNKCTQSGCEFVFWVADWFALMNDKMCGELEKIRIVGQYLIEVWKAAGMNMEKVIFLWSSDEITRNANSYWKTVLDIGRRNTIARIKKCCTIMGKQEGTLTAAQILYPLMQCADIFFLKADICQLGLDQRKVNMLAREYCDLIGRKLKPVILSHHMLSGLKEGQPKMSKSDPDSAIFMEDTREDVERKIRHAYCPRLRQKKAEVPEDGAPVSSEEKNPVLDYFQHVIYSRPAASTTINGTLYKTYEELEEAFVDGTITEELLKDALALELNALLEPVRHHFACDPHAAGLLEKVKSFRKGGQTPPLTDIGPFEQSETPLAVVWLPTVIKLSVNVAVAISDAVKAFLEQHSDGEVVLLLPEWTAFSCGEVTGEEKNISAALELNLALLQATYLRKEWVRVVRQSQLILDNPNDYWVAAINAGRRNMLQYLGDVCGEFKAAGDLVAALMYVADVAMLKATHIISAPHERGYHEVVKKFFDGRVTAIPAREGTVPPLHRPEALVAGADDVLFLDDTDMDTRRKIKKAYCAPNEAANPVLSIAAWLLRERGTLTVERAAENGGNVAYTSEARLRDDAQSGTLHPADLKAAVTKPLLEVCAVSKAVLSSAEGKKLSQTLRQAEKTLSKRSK
As to the kind of experiment: Trypanosoma cruzi tyrosyl tRNA synthetase (TcYRS) _High Tyrosine SOP. Also: in the data most compounds retested in dose-response had high values. The experiment is classed as functional. The note with it: 30 µM.

Experiment [8] has as its target T4, Tyrosyl-tRNA synthetase, putative (Trypanosoma cruzi (strain CL Brener)). The experiment in a line: Trypanosoma cruzi tyrosyl tRNA synthetase (TcYRS) SOP. Type of experiment: functional. The note with it: 30 µM.
The target in experiment [9] is Chromo domain-containing protein 1 (Saccharomyces cerevisiae (strain ATCC 204508 / S288c) (Baker's yeast)) (UniProt P32657). As to the kind of experiment: ScCHD-1 Enzyme Inhibition Assay. Also: in the data most compounds retested in dose-response had high values. The note with it: 30 µM. Type of experiment: functional.
Sequence of Chromo domain-containing protein 1 (Saccharomyces cerevisiae (strain ATCC 204508 / S288c) (Baker's yeast)) (P32657 whole entry, the tested form may be a part): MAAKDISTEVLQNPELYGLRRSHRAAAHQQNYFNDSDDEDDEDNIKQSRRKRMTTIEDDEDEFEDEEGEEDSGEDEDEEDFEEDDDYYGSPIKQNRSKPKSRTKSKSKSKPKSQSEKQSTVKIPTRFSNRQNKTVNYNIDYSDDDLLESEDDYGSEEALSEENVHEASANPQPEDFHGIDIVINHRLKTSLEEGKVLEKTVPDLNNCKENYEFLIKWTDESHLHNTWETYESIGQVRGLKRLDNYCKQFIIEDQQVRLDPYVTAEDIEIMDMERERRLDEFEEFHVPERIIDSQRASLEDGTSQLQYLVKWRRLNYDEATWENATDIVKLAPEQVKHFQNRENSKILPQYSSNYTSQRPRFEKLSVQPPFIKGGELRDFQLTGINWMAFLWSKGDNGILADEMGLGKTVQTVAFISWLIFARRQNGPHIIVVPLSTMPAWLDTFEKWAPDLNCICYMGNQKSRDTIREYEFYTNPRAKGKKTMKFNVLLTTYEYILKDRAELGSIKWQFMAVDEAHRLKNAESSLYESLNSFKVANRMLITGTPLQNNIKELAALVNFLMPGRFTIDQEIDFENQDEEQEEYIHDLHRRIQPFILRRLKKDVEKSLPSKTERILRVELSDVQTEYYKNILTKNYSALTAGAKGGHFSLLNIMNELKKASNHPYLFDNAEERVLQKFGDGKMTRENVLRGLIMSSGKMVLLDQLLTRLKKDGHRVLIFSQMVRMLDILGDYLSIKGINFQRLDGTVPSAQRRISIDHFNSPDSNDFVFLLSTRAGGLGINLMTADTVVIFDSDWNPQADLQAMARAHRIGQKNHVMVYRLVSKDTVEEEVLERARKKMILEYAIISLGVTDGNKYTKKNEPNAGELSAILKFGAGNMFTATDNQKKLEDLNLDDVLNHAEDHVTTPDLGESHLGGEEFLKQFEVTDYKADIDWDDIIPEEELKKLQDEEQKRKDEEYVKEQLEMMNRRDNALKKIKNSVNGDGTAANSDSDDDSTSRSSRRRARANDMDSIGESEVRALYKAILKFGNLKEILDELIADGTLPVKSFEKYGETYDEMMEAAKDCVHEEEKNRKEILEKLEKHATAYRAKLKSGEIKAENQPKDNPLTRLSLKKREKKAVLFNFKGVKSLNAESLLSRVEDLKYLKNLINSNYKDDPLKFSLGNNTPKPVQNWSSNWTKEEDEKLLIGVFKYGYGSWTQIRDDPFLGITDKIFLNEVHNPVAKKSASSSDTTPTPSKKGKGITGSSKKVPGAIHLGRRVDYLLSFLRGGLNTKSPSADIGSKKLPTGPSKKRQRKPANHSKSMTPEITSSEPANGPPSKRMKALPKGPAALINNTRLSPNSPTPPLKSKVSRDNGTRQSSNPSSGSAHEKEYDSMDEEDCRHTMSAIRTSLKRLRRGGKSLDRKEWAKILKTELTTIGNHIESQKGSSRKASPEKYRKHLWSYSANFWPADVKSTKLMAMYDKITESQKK

Sequence of Protein translocase subunit SecA (Escherichia coli (strain K12)) (P10408 whole entry): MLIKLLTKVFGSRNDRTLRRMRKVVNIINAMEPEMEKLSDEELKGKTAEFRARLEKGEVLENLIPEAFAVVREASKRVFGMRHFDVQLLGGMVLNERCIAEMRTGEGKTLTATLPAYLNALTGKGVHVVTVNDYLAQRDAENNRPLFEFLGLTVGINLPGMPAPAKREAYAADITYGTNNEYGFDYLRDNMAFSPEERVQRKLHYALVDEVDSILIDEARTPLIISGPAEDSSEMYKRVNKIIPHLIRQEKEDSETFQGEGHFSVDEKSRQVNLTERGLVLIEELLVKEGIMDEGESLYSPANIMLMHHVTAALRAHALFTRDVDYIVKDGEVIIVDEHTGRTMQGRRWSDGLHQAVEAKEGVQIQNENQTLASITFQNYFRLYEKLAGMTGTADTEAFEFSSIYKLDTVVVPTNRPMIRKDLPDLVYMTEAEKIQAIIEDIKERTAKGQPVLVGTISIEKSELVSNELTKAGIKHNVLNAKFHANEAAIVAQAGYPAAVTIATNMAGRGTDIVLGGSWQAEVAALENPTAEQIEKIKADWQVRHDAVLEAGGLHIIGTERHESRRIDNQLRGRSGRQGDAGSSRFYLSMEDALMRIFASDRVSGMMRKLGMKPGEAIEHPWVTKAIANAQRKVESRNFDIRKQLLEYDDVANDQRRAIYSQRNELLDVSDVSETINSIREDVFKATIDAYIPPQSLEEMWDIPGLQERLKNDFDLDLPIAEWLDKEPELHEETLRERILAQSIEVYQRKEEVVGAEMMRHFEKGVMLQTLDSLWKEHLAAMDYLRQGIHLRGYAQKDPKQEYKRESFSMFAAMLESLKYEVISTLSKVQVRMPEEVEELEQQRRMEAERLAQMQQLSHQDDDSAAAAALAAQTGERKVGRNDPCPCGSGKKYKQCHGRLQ
Sequence of Sialic acid-binding Ig-like lectin 9 (Homo sapiens) (Q9Y336 whole entry): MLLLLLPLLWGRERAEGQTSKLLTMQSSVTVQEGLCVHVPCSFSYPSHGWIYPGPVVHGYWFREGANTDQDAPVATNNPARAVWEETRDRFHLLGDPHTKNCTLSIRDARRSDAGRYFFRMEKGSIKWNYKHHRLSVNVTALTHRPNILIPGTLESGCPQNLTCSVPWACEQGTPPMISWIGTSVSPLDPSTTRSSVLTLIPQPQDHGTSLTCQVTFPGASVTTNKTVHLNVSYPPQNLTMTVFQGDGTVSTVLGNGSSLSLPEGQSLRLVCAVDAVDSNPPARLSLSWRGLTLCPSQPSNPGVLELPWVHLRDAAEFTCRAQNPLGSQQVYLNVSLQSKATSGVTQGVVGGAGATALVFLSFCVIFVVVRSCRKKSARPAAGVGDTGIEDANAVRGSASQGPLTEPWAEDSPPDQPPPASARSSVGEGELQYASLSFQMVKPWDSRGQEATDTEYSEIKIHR

`O=C(CCC1CC1)N1C[C@@H](CN2CCCC2)[C@@H](CO)C1`: the Percent Effect in experiment [1] was -2.75%; in experiment [2] it was 0%; in experiment [3], 2.73%; in experiment [4], 1.73%; with Trypanosoma cruzi, -2.46%; in [5], -8.28%. Also, the Percent Effect in experiment [6] was 3.49%; in the experiment listed under Homo sapiens, 4.43%; in [7], 2.15%; in experiment [8], 6.17%; in [9] it was -2.02%.

With `CC(C)Nc1ncc(CN2C[C@@H](CN3CCC(O)CC3)[C@@H](CO)C2)cn1`, the Percent Effect is -5.5% in [1]; 2.67% in [2]; -4.76% in experiment [3]; 7.2% in experiment [4]; 2.43% in the experiment with Trypanosoma cruzi; -0.521% in experiment [5]. The Percent Effect was 12.2% in [6]; 8.53% in the experiment filed under Homo sapiens; 4.92% in experiment [7]; 11.1% in [8]; -8.5% in experiment [9].

For the compound `COC(=O)c1cc(C(=O)N2CCCCCC2)n(-c2ccccc2)n1`, the Percent Effect in experiment [1] was -5.27%; in [2] it was 2.63%; in experiment [3] it was 0.404%; in experiment [4] it was 4.54%; in the experiment on Trypanosoma cruzi, -5.08%; in experiment [5], 1.92%. Moreover, the Percent Effect in [6] is -3.51%; in the experiment filed under Homo sapiens, 18.4%; in experiment [7] it was 2.45%; in [8], 9.76%; in [9] it was -1.11%.

For the compound `Cn1c(CN2CCN(CC3CC3)CC2)nnc1C1CCC1`, the Percent Effect in experiment [1] was -8.27%; in experiment [2], 0%; in experiment [3], -14%; in experiment [4], 5.49%; in the experiment with Trypanosoma cruzi it was -0.392%; in experiment [5] it was -1.36%. Besides, the Percent Effect in [6] is 4.44%; in the experiment filed under Homo sapiens, -5.43%; in experiment [7], -2.15%; in experiment [8] it was 0%; in [9] it was -2.31%.

In the case of `COc1c(C)cnc(CN2CCOC(Cn3nc(C)nc3C)C2)c1C` (stereo unspecified), the Percent Effect in experiment [1] was -3.44%; in experiment [2], 7.59%; in [3] it was -1.91%; in experiment [4], 11%; with Trypanosoma cruzi it was 1.6%; in experiment [5], 4.94%. Moreover, the Percent Effect in experiment [6] was -8.11%; in the experiment filed under Homo sapiens, -11.7%; in experiment [7], 2.46%; in [8], -8.86%; in experiment [9], 0.784%.

Regarding `Cn1ccnc1COc1ccc(CO)cc1`, the Percent Effect in experiment [1] was -1.04%; in experiment [2], 5.2%; in experiment [3] it was -1.87%; in [4] it was -8.74%; in the experiment with Trypanosoma cruzi, -5.06%; in experiment [5], 8.19%. The Percent Effect is 6.59% in experiment [6]; 36.8% in the experiment filed under Homo sapiens; 3.88% in experiment [7]; 14.6% in experiment [8]; -8.46% in [9].

With `Cc1nnc(N2CC[C@H]3C[C@H](C(=O)N4CCOCC4)O[C@H]3C2)s1`, the Percent Effect is -2.55% in [1]; 0% in [2]; 5.32% in experiment [3]; 2.05% in experiment [4]; 0.0978% in the experiment with Trypanosoma cruzi; -0.955% in experiment [5]. Further, the Percent Effect in experiment [6] was 14.6%; in the experiment listed under Homo sapiens, -19.4%; in [7], 1.08%; in [8], 5.13%; in experiment [9], 1.53%.

Turning to `CN(C)[C@@H]1CCN(c2ncccn2)[C@H]1Cc1ccccc1`, the Percent Effect in experiment [1] was -5.52%; in experiment [2], 5.2%; in [3], 0.378%; in experiment [4], 3.63%; in the experiment on Trypanosoma cruzi, 2.06%; in experiment [5], -1.38%. The Percent Effect is 8.65% in [6]; -3.26% in the experiment listed under Homo sapiens; 2.15% in experiment [7]; 6.17% in experiment [8]; 1.34% in [9].

As to `O=C1[C@H]2CC[C@H](CN(Cc3ccccc3OC(F)F)C2)N1CC1CC1`, the Percent Effect in experiment [1] worked out at 2.17%; in experiment [2], 13.5%; in experiment [3], 8.9%; in experiment [4], 13.9%; with Trypanosoma cruzi it was 4.05%; in experiment [5], 13.3%. Besides, the Percent Effect in experiment [6] was 17.1%; in the experiment listed under Homo sapiens, 19%; in [7], 7.94%; in experiment [8], 17.1%; in experiment [9] it was -1.8%.

For `COCCNC(=O)C[C@@H]1COC[C@H]2CN(C(=O)c3cnccn3)C[C@@H]12`, the Percent Effect in [1] is -0.696%; in experiment [2], 8.22%; in [3] it was -4.71%; in experiment [4], 7.09%; with Trypanosoma cruzi it was 6.15%; in experiment [5], 1.6%. The Percent Effect is 11.2% in experiment [6]; 21.4% in the experiment filed under Homo sapiens; 9.38% in experiment [7]; 13.6% in [8]; -3.17% in experiment [9].

Take `CCC1(CO)CCCN(c2ncccc2C#N)C1` (stereo unspecified): the Percent Effect is -4.07% in [1]; -5.41% in [2]; -0.35% in [3]; 5.12% in experiment [4]; -1.74% in the experiment on Trypanosoma cruzi; -3.81% in experiment [5]. The Percent Effect was -0.69% in experiment [6]; 19.1% in the experiment listed under Homo sapiens; -1.59% in [7]; 0% in [8]; -3.09% in experiment [9].
